The structures appear in SMILES notation. Screen size: about 16,000 compounds; about 5,700 (36%) were called active. Roughly 24% stayed inconclusive and do not appear here. The list shows a part of the results. Unmarked numbers belong to inactive results. Calls follow the shape of the dose curve; as a rule, active = well fitted curve in the direction sought with a large enough effect; inconclusive = small, poorly fitted or top-dose-only effect, or effect the other way; inactive = no such curve, though single readings can be large or run the other way. Square brackets hold non-standard residues; d marks the D form. Peptide text beside a SMILES is read from it. Ac5c = NC1(C(=O)O)CCCC1
% is scaled to controls: 0 for no effect and ±100 for the full control effect.

Chain of Cytochrome P450 1A2 (Homo sapiens) (P05177 whole entry, looked up): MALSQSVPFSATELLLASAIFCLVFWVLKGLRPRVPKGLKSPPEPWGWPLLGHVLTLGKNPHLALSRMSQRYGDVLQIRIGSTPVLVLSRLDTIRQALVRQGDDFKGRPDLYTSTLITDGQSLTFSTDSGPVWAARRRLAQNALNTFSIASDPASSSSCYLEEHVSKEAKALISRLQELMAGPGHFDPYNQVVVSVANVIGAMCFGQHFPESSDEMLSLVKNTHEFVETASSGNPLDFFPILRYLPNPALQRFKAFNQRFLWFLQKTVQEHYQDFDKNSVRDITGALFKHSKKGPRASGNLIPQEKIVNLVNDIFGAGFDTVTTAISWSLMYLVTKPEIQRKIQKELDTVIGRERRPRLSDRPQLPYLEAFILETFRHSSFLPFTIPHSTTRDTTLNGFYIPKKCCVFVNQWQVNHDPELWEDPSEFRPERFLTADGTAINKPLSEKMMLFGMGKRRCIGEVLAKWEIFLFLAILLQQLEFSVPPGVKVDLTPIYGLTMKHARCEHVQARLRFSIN

The assay has as its target Cytochrome P450 1A2 (Homo sapiens) (UniProt P05177). The experiment in a line: Cytochrome panel assay with activity outcomes. The conditions noted are these: recombinant CYP, pro-luciferin dealkylation, luminescence, p450-cyp1a2; series mostly up to 57.1 µM; activity, negative = inhibition: at the top concentration.
Take `S=C1SCN(C2CCCCCCCCCCC2)CN1C1CCCCCCCCCCC1`: the “activity, negative = inhibition” value was -14.7% [at 2.29 µM]. In general, AC50 refers to the concentration at which the activity in the assay is half-maximal. Turning to `COC(=O)CSc1nc(C)cc(C(F)(F)F)c1C#N`, the AC50 is 2 µM (active). In the case of `COc1cc2ccccc2cc1C(=O)Nc1ccc(S(=O)(=O)Nc2cc(C)on2)cc1`, the AC50 was 25.1 µM (active). Consider `O=C(Nc1ccc(OC(F)(F)F)cc1)c1n[nH]c(Cn2cncn2)n1`, for which the AC50 is 0.158 µM (active). Same read-out and setting: with `Cc1cccc(CNc2cc(-c3c(C)noc3C)ncn2)c1` the figure was 1 µM (active).

As for `CCN1CCCC1Cn1cnc2c([nH]c3ccc(C)cc32)c1=O` (stereo unspecified), the AC50 was 15.8 µM (active).

Turning to `COc1ccc(C(=O)N2CCC3(CC2)CN(c2ccncc2)C3)cc1`, the AC50 entry was “inactive”. As for `CC(=O)Nc1nc(NC(C)=O)c2[nH]c(CO)nc2n1`, the “activity, negative = inhibition” value is -14.4% [at 11.4 µM]. As for `CCOC(=O)CSc1nnc(CSc2nc3sc4c(c3c(=O)[nH]2)CCCC4)n1-c1ccccc1`, the AC50 is 14.1 µM (active). The same measure, in the same setting: with `Cc1cc(NC(=S)NC(=O)CC(C)C)ccc1Br` the figure was 5.62 µM (active); with `COC(=O)C1Cc2c([nH]c3ccccc23)CN1` (stereo unspecified), 0.398 µM (active); with `C=CC(C)(C)c1[nH]c2ccccc2c1C1=C(O)C(=O)C(c2c[nH]c3c(CC=C(C)C)cccc23)=C(O)C1=O`, 25.1 µM (active).

Consider `COc1ccccc1-c1nc(N(C)Cc2ccco2)c2ccccc2n1`, for which the concentration at half-maximal activity (AC50) is 0.501 µM (active). Consider `O=S(Cc1cc(Oc2ccccc2)nc(-c2ccccc2)n1)c1ccccc1` (stereo unspecified), for which the half-maximal activity concentration (AC50) was 2.82 µM (active). Take `O=C(O)CSc1sc(=S)sc1SCC(=O)O`: the AC50 is 12.6 µM (active).

Consider `CCCCNC(=O)Cc1coc2ccc3ccccc3c12`, for which the concentration at half-maximal activity (AC50) is 4.47 µM (active). On the same count and under the same terms, with `Cc1ccccc1-c1nc(N(C)Cc2ccco2)c2ccccc2n1` the figure was 1.58 µM (active); with `Cc1nnc(-c2cnn(-c3ccccc3)c2N)n1Cc1ccccc1`, 14.1 µM (active); with `CCN(CC)S(=O)(=O)c1ccc(OC)c(NC(=O)CSc2ccccc2)c1`, 15.8 µM (active). Consider `Cc1nc2c3cnn(-c4ccc(C)c(C)c4)c3ncn2n1`, for which the concentration at half-maximal activity (AC50) was 8.91 µM (active). As for `N=c1sc2ccccc2n1CCS` (tested in a mixture with another compound), the AC50 is 1 µM (active).

For the molecule `CN(C)c1ccc(-c2nc(NC3CCNCC3)c3ccccc3n2)cc1`, the AC50 was 15.8 µM (active). For the molecule `COc1ccc(NC(=O)CSc2ccc3c4c(cccc24)C(=O)c2ccccc2-3)cc1`, the AC50 is 1.58 µM (active). As to `Cc1cccc(NC(=O)Cn2c(=O)oc3ccccc32)c1`, the concentration at half-maximal activity (AC50) was 15.8 µM (active). Regarding `CCCCNC(=O)NS(=O)(=O)c1cnccc1Sc1ccc(Cl)cc1`, the “activity, negative = inhibition” value is 1.56%.

In the case of `O=C1[C@H]2O[C@@H]2[C@@H](O)[C@H]2[C@H]1CCn1c(=O)n(Cc3cc4c(cc3Cl)OCO4)c(=O)n12`, the activity, negative = inhibition was -4.53% [at 11.4 µM]. `COCC(=O)N1CCC2(CC1)CCN(c1cccc(-c3ccccc3)c1)CC2`: the concentration at half-maximal activity (AC50) is 5.01 µM (active).

Consider `CCCc1nnc(SCC(=O)N2CCCC(C)C2)n1CC1CCCO1` (stereo unspecified), for which the “activity, negative = inhibition” value is 7.21%. For `O=C(Nc1cccc(C(F)(F)F)c1)N(Cc1ccc(Cl)cc1)CC(O)C(F)(F)F` (stereo unspecified), the AC50 is 12.6 µM (active). On to `O=S(=O)(c1ccc(F)cc1)N1CCCC(CO)C1` (stereo unspecified), for which the “activity, negative = inhibition” value was 2.77%. On to `CCn1c(COc2ccc(OC)cc2)nc2ccccc21`, for which the AC50 was 14.1 µM (active).

Regarding `CO[C@@H]1COC(=O)C/C=C\[C@H](C)COC(=O)[C@H](Cc2ccccc2)NC(=O)C/C=C\[C@H]1C`, the activity, negative = inhibition is 4.04% [at 11.4 µM]. As for `CCN1C/C(=C\c2cccc(C)c2)c2nc3ccccc3c(C(=O)O)c2C1`, the “activity, negative = inhibition” value is 5.47%.

As for `CCCn1nc2cc(C(=O)NCc3ccc4c(c3)OCO4)ccc2c1OCC`, the “activity, negative = inhibition” value is -29.7%. For the molecule `Cc1ccc(-c2nnn(CC(=O)N(c3ccccc3)C(C(=O)NCC3CCCO3)c3ccc(Cl)cc3)n2)cc1` (stereo unspecified), the “activity, negative = inhibition” value is 9.48%. In the case of `Cc1ccccc1N=C(N)Nc1ccccc1C`, the “activity, negative = inhibition” value was -9.83%.

`FC(F)(F)c1nc2ccccc2nc1N/N=C/c1ccc(Cl)cc1`: the AC50 was 1.41 µM (active). As for `C[C@@H]1/C=C\CC(=O)OC[C@H](C)C(=O)N2CCC[C@@H]2C(=O)OC1`, the activity, negative = inhibition is -1.21% [at 11.4 µM]. For the molecule `COc1ccc2c(Cl)c(-c3nnco3)sc2c1`, the AC50 was 0.794 µM (active). Same read-out and setting: with `COc1ccccc1OCC(=O)N/N=C1/SCC(=O)N1Cc1ccccc1` the figure was 5.01 µM (active). `Cc1cccc(CNc2ccnc(-c3ccccc3C(F)(F)F)n2)c1`: the AC50 was 6.31 µM (active). Take `COc1ccc(O[C@H]2C=C[C@@H](c3ccccc3)O[C@H]2CO/N=C2/[C@H]3O[C@@H]3[C@@H](O)[C@H]3[C@H]2CCn2c(=O)n(-c4ccccc4)c(=O)n23)cc1`: the activity, negative = inhibition was 12.3% [at 11.4 µM]. Take `CCOC(=O)n1c(=O)n(Cc2c(Cl)cccc2Cl)c2ccccc21`: the AC50 was 14.1 µM (active). With `CN(C)c1ccc(-c2nc(-n3ccnc3)c3ccccc3n2)cc1`, the AC50 was 0.316 µM (active).

`Cc1cc(=O)[nH]c2c1c(C)nn2C1CCOC(C)(C)C1` (stereo unspecified): the “activity, negative = inhibition” value was -2.35%. For the molecule `O=C(O)c1cc2cc(Cc3cccnc3)ccc2o1`, the “activity, negative = inhibition” value was -13.4%. On to `CCOC(=O)CCN1C(=O)[C@H]2[C@H]3[C@H](O)[C@H](O)C/C(=N/OC[C@@H](O)COCc4ccco4)[C@H]3CC[C@@H]2C1=O`, for which the activity, negative = inhibition was -1.05% [at 11.4 µM]. As to `C/C(=N\NC(=O)CC1N=C(Cc2ccccc2)NNC1=O)c1ccc(Cl)cc1Cl` (stereo unspecified), the “activity, negative = inhibition” value was -6.27%. On the same count and under the same terms, with `Cc1ccc(S(=O)(=O)Oc2ccc(C3C4=C(CCCC4=O)OC4=C3C(=O)CCC4)cc2)cc1` the figure was -2.04%. As to `Nc1cccc2cc(S(=O)(=O)Nc3ccc(C(=O)O)cc3)ccc12`, the activity, negative = inhibition is 2.54% [at 11.4 µM].

As for `C=C(CC1([C@@H](NP(=O)(c2ccccc2)c2ccccc2)[C@H]2C[C@@H]2CCN(C(=O)OCC)S(=O)(=O)c2ccc(C)cc2)CC1)c1ccccc1`, the “activity, negative = inhibition” value was -5.84%. Same read-out and setting: with `NCCCS(=O)(=O)O` the figure was -4.72%; with `CC1(C)S[C@@H]2[C@H](NC(=O)[C@@H](N)c3ccccc3)C(=O)N2[C@H]1C(=O)O[C@H]1OC(=O)c2ccccc21`, -13% [at 25.6 µM]; with `Cc1ccccc1CN1CCN(CC(=O)NCCCN2CCN(c3ccc(F)cc3)CC2)C1=O`, 0.19%. Take `Clc1ccc2[nH]cc(-c3nnnn3-c3ccccc3)c2c1`: the AC50 was 7.94 µM (active). Regarding `CN(Cc1cccc2ccccc12)Cc1cccc2ccccc12`, the half-maximal activity concentration (AC50) is 3.16 µM (active). Turning to `CO[C@H]1COC(=O)[C@H](C)NC(=O)C/C=C\[C@@H](C)[C@H](OC)COC(=O)[C@@H](OCc2ccccc2)/C=C\[C@@H]1C`, the activity, negative = inhibition was -11.8% [at 11.4 µM]. Take `CN(C)Cc1ccccc1-c1nccc(NC2CC2)n1`: the AC50 was 1.58 µM (active).

For `Cc1cc(C)n2nc(-c3sccc3-n3cccc3)cc2n1`, the AC50 is 5.01 µM (active). As to `Cc1nc2ncnn2c(C)c1CCC(=O)NCc1ccco1`, the “activity, negative = inhibition” value was -27.7%. Take `Cc1nn(C(C)C(=O)N2CCc3ccccc32)c(C)c1[N+](=O)[O-]` (stereo unspecified): the “activity, negative = inhibition” value is -9.2%.

As to `CC(=O)Nc1c(C(=O)N2CCOCC2)cnn1-c1ccc(C)c(C)c1`, the “activity, negative = inhibition” value is 41.4%. Still for that read-out and setting: with `NCC(=O)NC1(C(=O)O)CCCC1` (H-Gly-[Ac5c]-OH) the figure was -5.18% [at 11.4 µM]; with `O=C(c1cccs1)N1CCN(C(=O)C(c2ccccc2)c2ccccc2)CC1`, -5.01%; with `Oc1ccccc1CNn1cnnc1`, -6.12%.

Consider `COc1ccccc1N(CC(=O)NCC1CCCO1)C(=O)CNS(=O)(=O)c1ccc(C)cc1` (stereo unspecified), for which the “activity, negative = inhibition” value was -5.27%. For `COc1ccc(-c2ccc3c(n2)CCCN3C[C@H](O)CN2CCCc3nc(C)c(C)cc32)cc1`, the activity, negative = inhibition is -2.83% [at 11.4 µM]. Same read-out and setting: with `C=C(Br)CN(C)CC(=C)Br` the figure was -4.98% [at 11.4 µM].

In the case of `COc1ccc(NC(=O)COC(=O)c2c(-c3ccccc3)noc2C)cc1`, the AC50 is 12.6 µM (active).

For the molecule `O=[N+]([O-])c1c(NCCO)cc(Sc2nc3ccccc3s2)c2nonc12`, the AC50 was 1 µM (active). Take `CCN(CC)C(=O)Cn1cnc([N+](=O)[O-])n1`: the “activity, negative = inhibition” value was 5.71%. Regarding `CCCN1C(=O)C(NC(C)=O)c2cc(OC)ccc21` (stereo unspecified), the AC50 was 7.08 µM (active). For the molecule `CCOc1cc2[nH]c(=S)n(CCCC(=O)NCc3ccco3)c(=O)c2cc1OCC`, the “activity, negative = inhibition” value was -24.3%. With `O=C(O)c1cccc2cccc(-c3cccc4cccc(C(=O)O)c34)c12`, the activity, negative = inhibition is -12.3% [at 2.29 µM]. Take `O=S(=O)(Nc1cccnc1Cl)c1ccc2c(c1)OCCO2`: the “activity, negative = inhibition” value is 1.38%.

`COc1ccccc1-c1nc(N(C)C)c2ccccc2n1`: the AC50 is 0.398 µM (active).

For the molecule `O=C(c1csnn1)N1CCC2(CC1)CN(c1ccncc1)C2`, the “activity, negative = inhibition” value is 1.41%. On to `O=C(CCn1c(=O)[nH]c2ccsc2c1=O)Nc1ccc(F)c(F)c1`, for which the “activity, negative = inhibition” value was -23%. Same read-out and setting: with `CCOc1cc2[nH]c(=O)n(CCCC(=O)NCc3ccc(OC)cc3)c(=O)c2cc1OCC` the figure was -7.25%.

For the molecule `O=C(OC(C(=O)O)C(OC(=O)c1ccccc1)C(=O)NCc1ccccc1)c1ccccc1` (stereo unspecified), the “activity, negative = inhibition” value is 5%. The same measure, in the same setting: with `N#Cc1ccc(CN2CCCC3(CCN(S(=O)(=O)c4ccccc4)CC3)C2)cc1` the figure was -13.6%; with `C[C@@H](c1ccccc1)N1C(=O)[C@H]2[C@H]3[C@H](O)[C@H](O)C/C(=N/OCc4ccccc4)[C@@H]3CC[C@@H]2C1=O`, -7.71% [at 11.4 µM]; with `O=C(NCCNc1ccc([N+](=O)[O-])cc1)c1ccccc1Br`, -27.5%. In the case of `Cc1ccc(C(CC(N)=O)c2ccco2)cc1` (stereo unspecified), the “activity, negative = inhibition” value was -5.6%. The same measure, in the same setting: with `COc1ccccc1CNCCCCCCNCCCCCCCCNCCCCCCNCc1ccccc1OC` the figure was 0.168%. On to `CC(=O)OC[C@@H]1O[C@H](C/C=N\OC[C@@H](O)COCc2ccco2)C=C[C@@H]1OC(C)=O`, for which the activity, negative = inhibition was 1.52% [at 11.4 µM].

In the case of `CCOC(=O)Nc1ccc2c(c1)OCO2`, the AC50 was 1.26 µM (active).

With `COc1cc2nc(N3CCN(C(=O)OCc4ccccc4)[C@H](C(=O)NC(C)(C)C)C3)nc(N)c2cc1OC`, the “activity, negative = inhibition” value is -14.2%. For the molecule `CN(C)CCSCCO`, the activity, negative = inhibition is -14.3% [at 2.29 µM].

For `O=C(O)c1nc2nc(Cl)c(Cl)nc2[nH]1`, the activity, negative = inhibition is -18.2% [at 11.4 µM].

`O=C(N/N=C/c1ccc(O)cc1)c1csc2ccccc12`: the AC50 was 11.2 µM (active). On to `Cc1ccc(-n2c(C)cc(C(=S)N3CCOCC3)c2C)cc1C`, for which the “activity, negative = inhibition” value is -22.6%. For `N[C@H](Cn1ccc(=O)n(Cc2ccccc2C(=O)O)c1=O)C(=O)O`, the “activity, negative = inhibition” value is -7.78%. The same measure, in the same setting: with `COC(=O)N1CCC2(CC1)CN(C(=O)Nc1cccc(F)c1)C2` the figure was -2.39%. On the same count and under the same terms, with `COC(=O)[C@@]1(Cc2ccc(F)cc2)[C@H]2c3cc(C(=O)N4CCCC4)n(CCCNc4ncc(C(F)(F)F)cc4Cl)c3C[C@H]2CN1C(=O)c1ccccc1` the figure was -11.6%. `CCOc1cc(C2NN=C(c3ccccc3)S2)ccc1OCc1ccccc1Cl` (stereo unspecified): the AC50 is 3.16 µM (active). Turning to `O=c1c2ccccc2c(-c2ccccc2)nn1-c1ccc(Cl)c(Cl)c1`, the concentration at half-maximal activity (AC50) is 0.126 µM (active). As for `COc1ccc(Oc2ncc3nc(-c4cn(C)c5ccccc45)c(=O)n(C4CC4)c3n2)cc1`, the AC50 is 12.6 µM (active). With `Cc1n[nH]c(=O)nc1NCc1ccccc1Cl`, the “activity, negative = inhibition” value is -20%.

Turning to `CN(C)c1ncc2nc(CCc3ccccc3)c(=O)n(-c3ccccc3)c2n1`, the AC50 was 0.794 µM (active).

For the molecule `O=C(N/N=C/c1cccc(Oc2ccccc2)c1)c1cccc(Br)c1`, the AC50 is 0.891 µM (active).

Source of the values: PubChem BioAssay AID1851 (National Center for Advancing Translational Sciences (NCATS), 2009).
